Screening data (PubChem)
Mdm2-MdmX inh: inhibitors of human Mdm2-MdmX association, primary screen, cell-based, luminescence, split luciferase, SaOS-2, uHTS; Protein Mdm4 (Homo sapiens) + E3 ubiquitin-protein ligase Mdm2 (Homo sapiens), …; SaOS-2 split-luciferase Mdm2/MdmX complementation; inhibition, % at 8 µM; actives 3% (n = 330,000); AID 485346, 2010;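 active = inhibition of at least 50% at 8 µM in the primary screen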
Target sequence (O15151 whole entry, looked up): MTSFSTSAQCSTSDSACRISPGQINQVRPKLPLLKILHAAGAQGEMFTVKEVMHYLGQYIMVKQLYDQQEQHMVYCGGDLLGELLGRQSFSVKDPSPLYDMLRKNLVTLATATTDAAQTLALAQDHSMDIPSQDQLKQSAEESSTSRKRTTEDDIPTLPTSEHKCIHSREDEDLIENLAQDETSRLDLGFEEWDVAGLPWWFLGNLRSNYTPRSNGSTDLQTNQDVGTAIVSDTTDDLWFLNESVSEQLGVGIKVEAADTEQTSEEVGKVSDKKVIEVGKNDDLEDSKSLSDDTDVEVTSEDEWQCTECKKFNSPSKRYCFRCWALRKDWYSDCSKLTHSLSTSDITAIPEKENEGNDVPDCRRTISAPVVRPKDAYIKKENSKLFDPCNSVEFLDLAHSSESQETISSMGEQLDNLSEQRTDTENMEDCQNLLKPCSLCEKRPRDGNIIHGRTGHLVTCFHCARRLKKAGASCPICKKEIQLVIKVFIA
Target sequence (Q00987 whole entry, looked up): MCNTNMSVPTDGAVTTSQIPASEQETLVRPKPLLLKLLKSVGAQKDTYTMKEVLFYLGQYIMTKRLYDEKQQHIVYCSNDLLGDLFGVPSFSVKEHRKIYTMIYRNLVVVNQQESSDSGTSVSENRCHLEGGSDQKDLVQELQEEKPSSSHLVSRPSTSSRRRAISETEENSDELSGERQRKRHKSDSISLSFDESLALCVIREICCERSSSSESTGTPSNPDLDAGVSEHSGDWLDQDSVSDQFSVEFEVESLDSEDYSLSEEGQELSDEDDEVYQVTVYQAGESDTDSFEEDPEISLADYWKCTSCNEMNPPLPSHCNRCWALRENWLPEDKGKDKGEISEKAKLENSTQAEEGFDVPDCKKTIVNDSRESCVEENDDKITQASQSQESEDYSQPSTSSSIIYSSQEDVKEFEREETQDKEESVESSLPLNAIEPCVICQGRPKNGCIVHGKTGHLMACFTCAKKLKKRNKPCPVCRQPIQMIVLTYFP
MPTP block: mitochondrial permeability transition pore inhibitors, primary screen, biochemical, isolated mouse mitochondria, absorbance. Ca2+ swelling absorbance, 30 min. inhibition, % at 10 µM. actives 1.4% (n = 360,000);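 active = inhibition of 50% or more, scaled per plate between neutral and stimulator controls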;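 also: 0% = DMSO wells given calcium and 100% = 1 mM EGTA wells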
CSC inhib: cancer stem cell viability inhibitors, primary screen, luminescence; cancer stem cell-like cells viability; inhibition, % at 7.5 µM; actives 1.1% (n = 300,000); AID 2717, 2010; in the data active = inhibition above about 75%; tested in HMLE shEcad cells
Beta apoptosis: inhibitors of cytokine-induced beta cell apoptosis, primary screen, luminescence; INS-1E cytokine-induced death, ATP luminescence, 48 h; percent of positive-control rescue, neutral wells zero; protection from apoptosis, % (concentration not given with the values); actives 0.8% (n = 300,000); AID 435005, 2010;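 active = Every replicate reaches about 75%, or at least half do and their mean reaches it too, limit read from the data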;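 also: 0% = cytokine-treated negative control wells and 100% = positive control rescue; higher means more ATP so stronger rescue from cytokine killing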
Gli-Sufu block: Gli-Sufu pathway antagonists, primary screen, luciferase luminescence, Sufu-KO-LIGHT cells, uHTS; inhibition, % at 5 µM; actives 0.74% (n = 340,000); Sufu-KO-LIGHT fibroblasts, Gli luciferase reporter luminescence;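 active = inhibition above about 55%, limit read from the data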;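 also: 0% = DMSO-treated cells and 100% = wells with medium but no cells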
GRIN3A LBD mod: binders of NR3A ligand-binding domain, primary screen, biophysical, differential scanning fluorimetry, uHTS; NR3A LBD differential scanning fluorimetry, Tm shift; 0% = protein alone, 100% = glycine-bound protein; Tm shift relative to glycine control, % at 25 µM; Glutamate receptor ionotropic, NMDA 3A (GRIN3A) ligand-binding domain; actives 2.5% (n = 340,000);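 active = melting temperature shift of at least 10% of the positive control shift, at one fixed dose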
Mdm2 MdmX conf: Mdm2-MdmX complex disruptors, retested hits, confirmation, luminescence, single concentration; Mdm2-MdmX binding, luminescent assay; actives 55% (n = 10,000); shares compounds with Mdm2-MdmX inh; inhibition, % at 8 µM; in the data active = inhibition above about 40%
Full FLuc ctr: full-length luciferase signal inhibition, confirmation, counter-screen for Mdm2/MdmX interaction inhibitor project, cell-based, single concentration, SaOS-2; SaOS-2 full-length luciferase counterscreen, luminescence; actives 77% (n = 6,200); shares compounds with Mdm2-MdmX inh; inhibition, % at 8 µM; AID 504607, 2011;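 active = mean inhibition at 8 µM reaching about 37%, which flags the compound as non-specific, limit read from the data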;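 also: p53-null SaOS-2 cells with luciferase driven by a doxycycline-inducible promoter; compound on cells about two nights before reading with doxycycline added after day one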
The depositor's hits bear a star; nt = no result given; + = active, no number. Shown are actives, neighbours in structure and some others; about 6.6% of the full set was active somewhere.

SMILES | Mdm2-MdmX inh | MPTP block | CSC inhib | Beta apoptosis | Gli-Sufu block | GRIN3A LBD mod | Mdm2 MdmX conf | Full FLuc ctr
CCCn1nc(C(=O)Nc2nc(-c3ccccn3)cs2)c2ccccc2c1=O | 62* | 0 | nt | 66 | 4 | -6 | 50* | 53*
Cc1cnc(NC(=O)COc2ccccc2Cl)s1 | 53* | -1 | nt | -13 | -70 | 1 | 36 | nt
Cc1csc(NC(=O)CSc2nnc3c4ccccc4nc(C(C)(C)C)n23)n1 | 69* | 4 | nt | nt | 0 | -15 | 60* | 57*
CC(C)[C@@H]1CN=C(N)N1C[C@@H]1CCCN1C[C@H](C)N1C[C@@H](Cc2ccccc2)N(CCc2ccc(Cl)c(Cl)c2)C1=N | 11 | -2 | nt | nt | -1 | -3 | nt | nt
Cc1cc(-n2c(C)cc(C(=S)N3CCOCC3)c2C)ccc1Br | 14 | 1 | 25 | -11 | 5 | 2 | nt | nt
Cn1nc(CC(=O)Nc2ncc(Br)s2)c2ccccc2c1=O | 59* | 49 | 20 | 7 | 36 | 0 | 25 | nt
Cc1ccc(C(c2ccc(C)c(C)c2)C(O)C2OC(=O)C(O)C2O)cc1C (stereo not given) | nt | 0 | nt | nt | -1 | -1 | nt | nt
OCC1CCCN(c2nc(CN3CCCCC3)nc3scc(-c4ccccc4)c23)C1 (stereo not given) | 19 | 0 | 11 | 6 | 28 | -3 | nt | nt
O=C(Nc1nc(-c2ccccn2)cs1)c1ccc(-c2ccccc2F)o1 | 57* | 10 | nt | 34 | -12 | 12* | 50* | 63*
CCOC(=O)c1c(C)nc2sc(C(=O)Nc3ccccc3)c(N)c2c1-c1ccc(OC)cc1 | 59* | 1 | -9 | 36 | 6 | 0 | 35 | nt
O=C(CN1C(=O)S/C(=C/c2ccncc2)C1=O)Nc1ccccc1 | 33 | -1 | 9 | -7 | 11 | 0 | nt | nt
COc1ccc(-c2[nH]ncc2-c2ccc3c(c2)OCCO3)c(O)c1 | 84* | 1 | -11 | -50 | -10 | 0 | 90* | 52*
Cc1ccc(S(=O)(=O)N2CCN(C(=O)c3cc(-c4cccs4)nn3-c3ccccc3)CC2)cc1 | 67* | -1 | 3 | -7 | 19 | -3 | 41* | 88*
CCOC(=O)[C@H]1[C@H]2COc3ccc(Cl)cc3[C@@H]2N2C(=O)c3ccc(Cl)cc3NC(=O)[C@@]12C | 53* | 1 | 36 | 3 | 10 | -5 | 25 | nt
Cc1ncc(CO)c2c1Oc1nc(-c3ccccc3)nc(SCC(=O)N3CCCCC3)c1C2 | 63* | -1 | -13 | 11 | -4 | -1 | 38 | 53*
COC(=O)C[C@@H]1CC[C@H](NS(=O)(=O)c2cccc(F)c2)[C@@H](CO)O1 | nt | 1 | nt | nt | nt | nt | nt | nt
CN(C)c1ccc(C2CNC(c3ccc(Cl)c([N+](=O)[O-])c3)c3[nH]c4ccccc4c32)cc1 (stereo not given) | 54* | 4 | nt | 7 | 3 | 4 | 29 | 62*
CCCNC(=S)Nc1cccc(C(F)(F)F)c1 | -20 | 0 | 31 | -4 | -5 | 2 | nt | nt
Cc1ccc(C(=O)NCC#N)cc1 | -4 | 0 | -12 | -12 | 5 | 0 | nt | nt
COc1ccc(CCNC(=O)Nc2cccc([N+](=O)[O-])c2)cc1OC | 10 | 0 | -7 | -10 | -6 | -18 | nt | nt
Cc1cc2cc(CN(Cc3ccco3)S(=O)(=O)c3c(C)ccc4nsnc34)c(=O)[nH]c2cc1C | 61* | 19 | 19 | -3 | 0 | -1 | 54* | 54*
COc1cc(NC(=S)Nc2cccc(Cl)c2Cl)c(OC)cc1Cl | -3 | 14 | 9 | -4 | -5 | -7 | nt | nt
O=C(CSc1nc(C(F)(F)F)cc(=O)[nH]1)Nc1ccc2c(c1)OCCO2 | 11 | 0 | -6 | nt | 2 | 3 | nt | nt
CCCc1c(C(=O)NNc2cc(C(F)(F)F)ccc2Cl)cnn1-c1ccccc1 | -7 | 23 | 8 | nt | 6 | -2 | nt | nt
C=CCNC(=O)CN1N=C(c2ccc(C)cc2)CCC1=O | -28 | -2 | 4 | -6 | -6 | -7 | nt | nt
SMILES | Mdm2-MdmX inh | MPTP block | CSC inhib | Beta apoptosis | Gli-Sufu block | GRIN3A LBD mod | Mdm2 MdmX conf | Full FLuc ctr
COc1ccccc1Nc1c2c(nc3ccccc13)CCC2 | 56* | 0 | 70 | 14 | nt | 0 | 53* | 58*
CC(C)Oc1ccc(C(CCN)C2CCCCC2)cc1 (stereo not given) | 88* | 1 | 31 | 91* | 12 | -1 | 42* | 65*
Cc1nnc(SC(C)C(=O)Nc2ncc(Cl)cc2Cl)n1Cc1ccccc1 (stereo not given) | 2 | -8 | -8 | 3 | 2 | -1 | nt | nt
CC(OC(=O)C1=COCCO1)C(=O)Nc1ccccc1C#N (stereo not given) | 5 | 1 | -6 | 0 | 3 | -2 | nt | nt
CCCc1cc(CCC)n2nc(N)nc2n1 | nt | 0 | nt | nt | nt | nt | nt | nt
O=C(Nc1nnc(-c2ccc(Cl)cc2)o1)Nc1ccccc1F | 9 | 1 | -10 | -10 | 4 | -1 | nt | nt
S=C(Nc1ccccc1)Nc1nc2ccccc2n1CCOc1ccc(Cl)cc1 | 84* | 3 | + | 53 | -2 | -134 | 41* | 68*
COc1cc(C(=O)NCC(c2cccs2)N2CCOCC2)cc(Br)c1OCc1ccccc1 (stereo not given) | 51* | 1 | 30 | 20 | -2 | -14 | 42* | 39*
COc1cc(NC(=O)c2csc(N)n2)cc(C(=O)Nc2cccc(C(F)(F)F)c2)c1 | 59* | -1 | 88* | 19 | 9 | 19* | 57* | 60*
O=S(=O)(CCSc1ccccn1)c1nc2ccccc2s1 | 80* | -1 | 58 | -3 | 10 | -3 | 48* | 39*
CCOC(=O)c1ccc(N=C2S/C(=C\c3cc(C)n(-c4cccnc4)c3C)C(=O)N2C)cc1 | 66* | -1 | 1 | -18 | 5 | 1 | 4 | nt
COCCn1ccc(O)c(Cc2ccc(Cl)cc2)c1=O | -13 | -1 | -12 | 2 | -1 | 3 | nt | nt
O=C(CN1C(=O)S/C(=C/C=C/c2ccccc2)C1=O)Nc1ccc(C(=O)O)cc1 | -10 | -1 | -7 | 0 | -3 | -4 | nt | nt
Cc1ccn2c(Nc3ccccc3C)c(-c3cccnc3)nc2c1 | 24 | 0 | -12 | -11 | 8 | -2 | nt | nt
O=C(NCc1cccnc1)c1cc(C2CCCCN2S(=O)(=O)c2cccc3cccnc23)on1 (stereo not given) | nt | 0 | nt | nt | nt | nt | nt | nt
